# Positions count from the first letter of the chain named.
# Experiments:
# Experiment in all cases: PBM; 200 nM protein, PBS
# Conditions in all cases: dsDNA, one strand shown
# [1] = target: CRX (Homo sapiens, UniProt O43186 26-111)
# [2] = target: T1, VENTX (Homo sapiens, UniProt O95231 78-163, R121Q)
# T1 sequence: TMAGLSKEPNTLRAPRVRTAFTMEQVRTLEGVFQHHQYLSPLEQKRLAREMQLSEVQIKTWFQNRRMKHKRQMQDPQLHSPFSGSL
# [3] = target: T2, VENTX (Homo sapiens, UniProt O95231 78-163)
# T2 sequence: T1 sequence with Q44R
# [4] = target: T3, VENTX (Homo sapiens, UniProt O95231 78-163, Y115F)
# T3 sequence: T1 sequence with Y38F, Q44R
# [5] = target: HOXA4 (Homo sapiens, UniProt Q00056 201-287, R217L)
# Sequence of HOXA4 (Homo sapiens, UniProt Q00056 201-287, R217L) (Q00056 201-287 R217L): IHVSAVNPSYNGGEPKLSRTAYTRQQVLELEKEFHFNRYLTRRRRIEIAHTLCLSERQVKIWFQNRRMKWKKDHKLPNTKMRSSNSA
# [6] = target: CRX (Homo sapiens, UniProt O43186 26-111, E42D)
# Sequence of CRX (Homo sapiens, UniProt O43186 26-111, E42D) (O43186 26-111 E42D): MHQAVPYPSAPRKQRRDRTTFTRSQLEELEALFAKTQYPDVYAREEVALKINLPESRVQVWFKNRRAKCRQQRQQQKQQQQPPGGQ
# [7] = target: CRX (Homo sapiens, UniProt O43186 26-111, R41L)
# Sequence of CRX (Homo sapiens, UniProt O43186 26-111, R41L) (O43186 26-111 R41L): as the sequence (O43186 26-111 E42D) above, with R16L, D17E counted along it
# [8] = target: HOXC9 (Homo sapiens, UniProt P31274 178-260, K195R)
# Sequence of HOXC9 (Homo sapiens, UniProt P31274 178-260, K195R) (P31274 178-260 K195R): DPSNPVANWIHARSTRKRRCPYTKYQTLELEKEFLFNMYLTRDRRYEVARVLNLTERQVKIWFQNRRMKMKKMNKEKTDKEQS
# [9] = target: HOXC9 (Homo sapiens, UniProt P31274 178-260)
# Sequence of HOXC9 (Homo sapiens, UniProt P31274 178-260) (P31274 178-260): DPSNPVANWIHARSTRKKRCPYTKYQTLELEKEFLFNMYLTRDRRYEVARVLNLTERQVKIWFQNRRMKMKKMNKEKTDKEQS
# [10] = target: HOXC9 (Homo sapiens, UniProt P31274 178-260, R193K)
# Sequence of HOXC9 (Homo sapiens, UniProt P31274 178-260, R193K) (P31274 178-260 R193K): as the sequence (P31274 178-260) above, with R16K counted along it
# [11] = target: HOXA4 (Homo sapiens, UniProt Q00056 201-287, W262R)
# Sequence of HOXA4 (Homo sapiens, UniProt Q00056 201-287, W262R) (Q00056 201-287 W262R): as the sequence (Q00056 201-287 R217L) above, with L17R, W62R counted along it
# [12] = target: PRRX1 (Homo sapiens, UniProt P54821 80-166, F113S)
# Sequence of PRRX1 (Homo sapiens, UniProt P54821 80-166, F113S) (P54821 80-166 F113S): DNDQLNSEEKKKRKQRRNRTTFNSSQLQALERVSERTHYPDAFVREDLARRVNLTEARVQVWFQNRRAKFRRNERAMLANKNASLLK
# [13] = target: HOXA4 (Homo sapiens, UniProt Q00056 201-287)
# Sequence of HOXA4 (Homo sapiens, UniProt Q00056 201-287) (Q00056 201-287): as the sequence (Q00056 201-287 R217L) above, with L17R counted along it
# [14] = target: HOXA4 (Homo sapiens, UniProt Q00056 201-287, W262F)
# Sequence of HOXA4 (Homo sapiens, UniProt Q00056 201-287, W262F) (Q00056 201-287 W262F): as the sequence (Q00056 201-287 R217L) above, with L17R, W62F counted along it
# [15] = target: PRRX1 (Homo sapiens, UniProt P54821 80-166)
# Sequence of PRRX1 (Homo sapiens, UniProt P54821 80-166) (P54821 80-166): as the sequence (P54821 80-166 F113S) above, with S34F counted along it
# [16] = target: PITX2 (Homo sapiens, UniProt Q99697 72-157)
# [17] = target: T4, SIX6 (Homo sapiens, UniProt O95475 114-200, L167I)
# T4 sequence: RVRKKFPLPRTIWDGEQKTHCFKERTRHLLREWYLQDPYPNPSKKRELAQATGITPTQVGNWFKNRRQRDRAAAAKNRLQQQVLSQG
# [18] = target: T5, SIX6 (Homo sapiens, UniProt O95475 114-200, L143V)
# T5 sequence: T4 sequence with L30V, I54L
# [19] = target: ALX4 (Homo sapiens, UniProt Q9H161 200-286)
# Sequence of ALX4 (Homo sapiens, UniProt Q9H161 200-286) (Q9H161 200-286): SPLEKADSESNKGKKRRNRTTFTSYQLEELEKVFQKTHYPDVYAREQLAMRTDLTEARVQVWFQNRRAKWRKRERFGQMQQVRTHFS
# [20] = target: T6, SIX6 (Homo sapiens, UniProt O95475 114-200, H141N)
# T6 sequence: T4 sequence with H28N, I54L
# [21] = target: T7, SIX6 (Homo sapiens, UniProt O95475 114-200, T165P)
# T7 sequence: T4 sequence with T52P, I54L
# [22] = target: T8, SIX6 (Homo sapiens, UniProt O95475 114-200, L167M)
# T8 sequence: T4 sequence with I54M
# [23] = target: T9, SIX6 (Homo sapiens, UniProt O95475 114-200, L143M)
# T9 sequence: T4 sequence with L30M, I54L
# [24] = target: T10, SIX6 (Homo sapiens, UniProt O95475 114-200, L143I)
# T10 sequence: T4 sequence with L30I, I54L
# [25] = target: ALX4 (Homo sapiens, UniProt Q9H161 200-286, Q225E)
# Sequence of ALX4 (Homo sapiens, UniProt Q9H161 200-286, Q225E) (Q9H161 200-286 Q225E): as the sequence (Q9H161 200-286) above, with Q26E counted along it
# [26] = target: T11, SIX6 (Homo sapiens, UniProt O95475 114-200, T165G)
# T11 sequence: T4 sequence with T52G, I54L
# [27] = target: T12, SIX6 (Homo sapiens, UniProt O95475 114-200, T139Q)
# T12 sequence: T4 sequence with T26Q, I54L
# [28] = target: T13, SIX6 (Homo sapiens, UniProt O95475 114-200, T165A)
# T13 sequence: T4 sequence with T52A, I54L
# [29] = target: T14, SIX6 (Homo sapiens, UniProt O95475 114-200, L167V)
# T14 sequence: T4 sequence with I54V
# [30] = target: T15, SIX6 (Homo sapiens, UniProt O95475 114-200)
# T15 sequence: T4 sequence with I54L
# [31] = target: T16, SIX6 (Homo sapiens, UniProt O95475 114-200, T165I)
# T16 sequence: T4 sequence with T52I, I54L
# Sequence of CRX (Homo sapiens, UniProt O43186 26-111) (O43186 26-111): as the sequence (O43186 26-111 E42D) above, with D17E counted along it
sequence,measurement,setting,value
ACTAATCG,binding signal,[1],"12.1 upbm affinity estimate (log intensity, higher = more binding, comparable within an allelic series)"
same,binding signal,[2],"11.6 upbm affinity estimate (log intensity, higher = more binding, comparable within an allelic series)"
same,binding signal,[3],"12.6 upbm affinity estimate (log intensity, higher = more binding, comparable within an allelic series)"
same,binding signal,[4],"11.5 upbm affinity estimate (log intensity, higher = more binding, comparable within an allelic series)"
same,binding signal,[5],"11.2 upbm affinity estimate (log intensity, higher = more binding, comparable within an allelic series)"
same,binding signal,[6],"11.9 upbm affinity estimate (log intensity, higher = more binding, comparable within an allelic series)"
same,binding signal,[7],"11.3 upbm affinity estimate (log intensity, higher = more binding, comparable within an allelic series)"
ATTATCTC,binding signal,[1],"11.7 upbm affinity estimate (log intensity, higher = more binding, comparable within an allelic series)"
same,binding signal,[8],"11.4 upbm affinity estimate (log intensity, higher = more binding, comparable within an allelic series)"
same,binding signal,[6],"11.5 upbm affinity estimate (log intensity, higher = more binding, comparable within an allelic series)"
same,binding signal,[9],"11.4 upbm affinity estimate (log intensity, higher = more binding, comparable within an allelic series)"
same,binding signal,[10],"11.4 upbm affinity estimate (log intensity, higher = more binding, comparable within an allelic series)"
same,binding signal,[7],"11.5 upbm affinity estimate (log intensity, higher = more binding, comparable within an allelic series)"
CCCGTCCC,binding signal,[1],"8.36 upbm affinity estimate (log intensity, higher = more binding, comparable within an allelic series)"
same,binding signal,[11],"9.79 upbm affinity estimate (log intensity, higher = more binding, comparable within an allelic series)"
same,binding signal,[12],"9.36 upbm affinity estimate (log intensity, higher = more binding, comparable within an allelic series)"
same,binding signal,[5],"9.77 upbm affinity estimate (log intensity, higher = more binding, comparable within an allelic series)"
same,binding signal,[6],"8.37 upbm affinity estimate (log intensity, higher = more binding, comparable within an allelic series)"
same,binding signal,[13],"9.89 upbm affinity estimate (log intensity, higher = more binding, comparable within an allelic series)"
same,binding signal,[7],"8.4 upbm affinity estimate (log intensity, higher = more binding, comparable within an allelic series)"
same,binding signal,[14],"9.95 upbm affinity estimate (log intensity, higher = more binding, comparable within an allelic series)"
same,binding signal,[15],"9.4 upbm affinity estimate (log intensity, higher = more binding, comparable within an allelic series)"
CAGATTAG,binding signal,[1],"13.1 upbm affinity estimate (log intensity, higher = more binding, comparable within an allelic series)"
same,binding signal,[2],"10.6 upbm affinity estimate (log intensity, higher = more binding, comparable within an allelic series)"
same,binding signal,[4],"10.7 upbm affinity estimate (log intensity, higher = more binding, comparable within an allelic series)"
same,binding signal,[6],"13.1 upbm affinity estimate (log intensity, higher = more binding, comparable within an allelic series)"
same,binding signal,[16],"12.3 upbm affinity estimate (log intensity, higher = more binding, comparable within an allelic series)"
same,binding signal,[7],"12.6 upbm affinity estimate (log intensity, higher = more binding, comparable within an allelic series)"
CTGGGGCA,binding signal,[1],"8.18 upbm affinity estimate (log intensity, higher = more binding, comparable within an allelic series)"
same,binding signal,[2],"8.13 upbm affinity estimate (log intensity, higher = more binding, comparable within an allelic series)"
same,binding signal,[3],"8.21 upbm affinity estimate (log intensity, higher = more binding, comparable within an allelic series)"
same,binding signal,[4],"8.17 upbm affinity estimate (log intensity, higher = more binding, comparable within an allelic series)"
same,binding signal,[6],"8.24 upbm affinity estimate (log intensity, higher = more binding, comparable within an allelic series)"
same,binding signal,[7],"8.28 upbm affinity estimate (log intensity, higher = more binding, comparable within an allelic series)"
CGCACCGC,binding signal,[1],"8.16 upbm affinity estimate (log intensity, higher = more binding, comparable within an allelic series)"
same,binding signal,[17],"8.91 upbm affinity estimate (log intensity, higher = more binding, comparable within an allelic series)"
same,binding signal,[18],"8.89 upbm affinity estimate (log intensity, higher = more binding, comparable within an allelic series)"
same,binding signal,[19],"8.06 upbm affinity estimate (log intensity, higher = more binding, comparable within an allelic series)"
same,binding signal,[20],"8.95 upbm affinity estimate (log intensity, higher = more binding, comparable within an allelic series)"
same,binding signal,[21],"8.88 upbm affinity estimate (log intensity, higher = more binding, comparable within an allelic series)"
same,binding signal,[22],"8.89 upbm affinity estimate (log intensity, higher = more binding, comparable within an allelic series)"
same,binding signal,[23],"8.96 upbm affinity estimate (log intensity, higher = more binding, comparable within an allelic series)"
same,binding signal,[24],"9 upbm affinity estimate (log intensity, higher = more binding, comparable within an allelic series)"
same,binding signal,[25],"8.31 upbm affinity estimate (log intensity, higher = more binding, comparable within an allelic series)"
same,binding signal,[26],"9.05 upbm affinity estimate (log intensity, higher = more binding, comparable within an allelic series)"
same,binding signal,[27],"9.17 upbm affinity estimate (log intensity, higher = more binding, comparable within an allelic series)"
same,binding signal,[6],"8.2 upbm affinity estimate (log intensity, higher = more binding, comparable within an allelic series)"
same,binding signal,[28],"8.98 upbm affinity estimate (log intensity, higher = more binding, comparable within an allelic series)"
same,binding signal,[29],"8.96 upbm affinity estimate (log intensity, higher = more binding, comparable within an allelic series)"
same,binding signal,[30],"8.97 upbm affinity estimate (log intensity, higher = more binding, comparable within an allelic series)"
same,binding signal,[31],"8.85 upbm affinity estimate (log intensity, higher = more binding, comparable within an allelic series)"
same,binding signal,[7],"8.26 upbm affinity estimate (log intensity, higher = more binding, comparable within an allelic series)"

# From paper PMC11006913
